Experimental data from PubChem BioAssay AID1259421 (Broad Institute, 2018).
Where “and” joins values, the source holds several entries; their conditions need not be identical. Identical values can stand only once. The whole screen tested about 6,400 compounds, of which about 610 (9.5%) were called active. This is one part of a sample in which actives are shown more often than they occur. No stated cut-off is given here; in the data, active means activity change below about -70%; inconclusive means no clear call, values can overlap the other calls; inactive means above that. Some structures have more than one record in an assay (separate samples or runs), and their calls can disagree. Where a SMILES comes first, the peptide text is derived from it.

Assay: Toxoplasma gondii ME49Luc growth in HeLa cells, luciferase, no IFN-y, primary screen (AID 1259421)
Conditions: T. gondii ME49Luc in HeLa, 72 h, stronger effect = lower value, concentration not given here
In the case of `CC[C@@H](C(=O)[C@@H](C)[C@@H](O)[C@H](C)[C@@H]1O[C@@H]([C@@H](CC)C(=O)O)CC[C@@H]1C)[C@H]1O[C@]2(C=C[C@@H](O)[C@]3(CC[C@@](C)(C4CC[C@](O)(CC)[C@H](C)O4)O3)O2)[C@H](C)C[C@@H]1C` (some centres not stated), the activity change, negative = inhibition is reported as -83.1% (active). With `CO/N=C(\C(=O)N[C@@H]1C(=O)N2C(C(=O)OCOC(=O)C(C)(C)C)=C(C)CS[C@H]12)c1csc(N)n1` the activity change, negative = inhibition was 21.8% (inactive). For `CN(C)C/C=C/C(=O)Nc1cc2c(Nc3ccc(F)c(Cl)c3)ncnc2cc1O[C@H]1CCOC1`, the activity change, negative = inhibition was -87.8% (active). For `C[C@H](CCC(=O)O)[C@H]1CCC2C3C(=O)CC4CC(=O)CC[C@]4(C)C3CC(=O)[C@@]21C` (some centres not stated), the activity change, negative = inhibition was 8.53% (inactive) and 10.4% (inactive). For `Nc1c(S(=O)(=O)O)cc(Nc2cccc3ccccc23)c2c1C(=O)c1ccccc1C2=O`, the activity change, negative = inhibition was 5.63% (inactive). With `COc1cc(OC)cc(OC)c1` the activity change, negative = inhibition was 10% (inactive). For `C[C@@H]1CC[C@@]2(OC1)O[C@H]1C[C@H]3[C@@H]4CC=C5C[C@@H](O)CC[C@]5(C)[C@H]4CC[C@]3(C)[C@H]1[C@@H]2C`, the activity change, negative = inhibition was 6.17% (inactive). For `Oc1ccccc1-c1nnco1`, the activity change, negative = inhibition was 11.7% (inactive). In the case of `NCCCCN(Cc1nc2ccccc2[nH]1)[C@H]1CCCc2cccnc21`, the activity change, negative = inhibition is reported as 25.8% (inactive). With `COc1ccc(Nc2ccn(-c3ccccc3)n2)cc1` the activity change, negative = inhibition was 404% (inactive). With `COc1ccc2c(c1)OCC(Cc1ccc(OC)c(O)c1)C2=O` (configuration not stated) the activity change, negative = inhibition was -61% (inactive). With `C=C1/C(=C/C=C2/CCC[C@]3(C)[C@@H]([C@H](C)CCCC(C)C)CC[C@@H]23)C[C@@H](O)C[C@@H]1O` the activity change, negative = inhibition was -75.5% (active). With `CCC(=O)NC1CCc2cccc(OC)c2C1` (configuration not stated) the activity change, negative = inhibition was 4.71% (inactive) and 6.93% (inactive). With `NC(N)=NC(N)=NCCc1ccccc1` the activity change, negative = inhibition was -13.4% (inactive). In the case of `CNC1CCCN(c2c(F)cc3c(=O)c(C(=O)O)cn(C4CC4)c3c2OC)C1` (configuration not stated), the activity change, negative = inhibition is reported as 0.884% (inactive). For `CCCCCCCCCCCCCCCC(=O)C1C(=O)OC(CO)C1=O` (configuration not stated), the activity change, negative = inhibition was 6.7% (inactive). In the case of `CC(C)(C#N)c1ccc(N2C(=O)OCc3cnc4ccc(-c5cnc6ccccc6c5)cc4c32)cc1`, the activity change, negative = inhibition is reported as -90.7% (active). For `Cc1ccccc1N1CCN(S(=O)(=O)CC23CCC(C[C@@H]2NC(=O)[C@@H](N)CCS(C)(=O)=O)C3(C)C)CC1` (some centres not stated), the activity change, negative = inhibition was 1.28% (inactive) and 5.87% (inactive). With `O=P(O)(O)C(Sc1ccc(Cl)cc1)P(=O)(O)O` the activity change, negative = inhibition was 5.32% (inactive) and -0.0921% (inactive). For `O=c1c2cc(O)c(O)cc2oc2cc(O)c(C3O[C@H](CO)[C@H](O)[C@@H](O)[C@H]3O)c(O)c12` (some centres not stated), the activity change, negative = inhibition was 3.15% (inactive). In the case of `CC(C)N=c1cc2n(-c3ccc(Cl)cc3)c3ccccc3nc-2cc1Nc1ccc(Cl)cc1`, the activity change, negative = inhibition is reported as -81.2% (active) and 17.4% (inactive). With `CC1=C(C(=O)O)N2C(=O)[C@@H](NC(=O)C(N)c3ccc(O)cc3)[C@H]2SC1` (some centres not stated) the activity change, negative = inhibition was 4.06% (inactive). In the case of `CC(C)(S)C(=O)N[C@@H](CS)C(=O)O`, the activity change, negative = inhibition is reported as -3.42% (inactive). For `O=C(O)CN(CCN(CC(=O)O)CC(=O)O)CC(=O)O`, the activity change, negative = inhibition was 1.89% (inactive). For `CCn1c(=O)[nH]c2ccccc21`, the activity change, negative = inhibition was 10.3% (inactive) and 2.46% (inactive). For `CCC(=O)OCC(=O)C1(OC(=O)CC)C(C)CC2C3CCC4=CC(=O)C=CC4(C)C3(Cl)C(O)CC21C` (configuration not stated), the activity change, negative = inhibition was -2.98% (inactive). For `O=c1[nH]nc(Sc2ncc([N+](=O)[O-])s2)n1-c1ccc2c(c1)OCCO2`, the activity change, negative = inhibition was 34.4% (inactive). With `O=C(Nc1ccc(Cl)cc1)Nc1ccc(Cl)c(C(F)(F)F)c1` the activity change, negative = inhibition was -76.9% (active). With `COc1cc(NS(C)(=O)=O)ccc1Nc1c2ccccc2nc2ccccc12` the activity change, negative = inhibition was -35.3% (inactive) and -53.5% (inactive). In the case of `CN(C)[C@@H]1CCc2[nH]c3ccc(NC(=O)c4ccc(F)cc4)cc3c2C1`, the activity change, negative = inhibition is reported as 0.289% (inactive) and 6.81% (inactive). For `CC(=O)OCC(=O)[C@@]12OC3(CCCC3)O[C@@H]1CC1C3CCC4=CC(=O)C=C[C@]4(C)[C@@]3(F)[C@@H](O)C[C@@]12C` (some centres not stated), the activity change, negative = inhibition was -7.19% (inactive) and -8.15% (inactive). With `CCOC(=O)C12CC1/C(=N/O)c1ccccc1O2` (configuration not stated) the activity change, negative = inhibition was 10.1% (inactive). For `CC(=O)NC1=NN(C(C)=O)C(C)(c2ccccc2)S1` (configuration not stated), the activity change, negative = inhibition was -32.2% (inactive). With `c1ncc(CCCC2CCNCC2)[nH]1` the activity change, negative = inhibition was 2.3% (inactive). In the case of `COc1cc2c(cc1O)CC[C@@H]1[C@@H]2CC[C@]2(C)[C@@H](O)CC[C@@H]12`, the activity change, negative = inhibition is reported as -44.5% (inactive). For `COc1ccc(-c2cc(=O)c3c(O)c(OC)c(O[C@H]4O[C@H](CO[C@@H]5O[C@@H](C)[C@H](O)[C@@H](O)[C@H]5O)[C@@H](O)[C@H](O)[C@H]4O)cc3o2)cc1`, the activity change, negative = inhibition was 15.1% (inactive). With `CC(=O)OCC(=O)[C@@]12OC(C)(C)O[C@@H]1CC1C3C[C@H](F)C4=CC(=O)C=C[C@]4(C)[C@@]3(F)[C@@H](O)C[C@@]12C` (some centres not stated) the activity change, negative = inhibition was 8.91% (inactive) and 0.0222% (inactive). With `C/C(=C/c1ccc(C(=O)O)cc1)c1ccc2c(c1)C(C)(C)CCC2(C)C` the activity change, negative = inhibition was -3.41% (inactive). For `N#C/C(=C/c1ccc(O)c(O)c1)C(=O)Nc1ccccc1`, the activity change, negative = inhibition was 11.3% (inactive). With `CCCCCCCCNC[C@@H](O)[C@H](O)[C@@H](O)[C@@H](O)CO` the activity change, negative = inhibition was 17.8% (inactive). With `NC(=O)Nc1sc(-c2ccc(F)cc2)cc1C(N)=O` the activity change, negative = inhibition was 12.6% (inactive). In the case of `CN(C)C(=O)Nc1cccc(-c2ccc(N(C)C)cc2)c1`, the activity change, negative = inhibition is reported as 27.1% (inactive). With `COc1cccc(O)c1O` the activity change, negative = inhibition was -4.12% (inactive). With `CC(C)CCN1c2nc(Nc3cc(F)c(O)c(F)c3)ncc2N(C)C(=O)C1C` (configuration not stated) the activity change, negative = inhibition was -84.4% (active). For `COc1c2ccoc2nc2c(OC)c(OCC(O)C(C)(C)O)ccc12` (configuration not stated), the activity change, negative = inhibition was 7.33% (inactive). For `O=C(CS(=O)Cc1ccco1)NC/C=C\COc1cc(CN2CCCCC2)ccn1` (configuration not stated), the activity change, negative = inhibition was 8.76% (inactive). For `CS(=O)(=O)Nc1ccc2oc3c(OC(F)F)ccc(C(=O)Nc4c(Cl)cncc4Cl)c3c2c1`, the activity change, negative = inhibition was 27.8% (inactive). For `CCCCN(CCCC)CCC(O)c1cc2c(Cl)cc(Cl)cc2c2cc(C(F)(F)F)ccc12` (configuration not stated), the activity change, negative = inhibition was -83% (active). In the case of `Cc1cc(I)ccc1Nc1c(C(=O)NOCC2CC2)cc(F)c(F)c1F`, the activity change, negative = inhibition is reported as -58.9% (inactive) and -87.6% (active). For `CN1C2CC(OC(=O)[C@H](CO)c3ccccc3)C[C@H]1[C@H]1OC21` (some centres not stated), the activity change, negative = inhibition was 1.54% (inactive). For `C[C@]12CCC(=O)C=C1CCC1C2C(=O)C[C@@]2(C)C1CC[C@]2(O)C(=O)CO` (some centres not stated), the activity change, negative = inhibition was -0.365% (inactive) and 6.68% (inactive). With `COc1cc2nccc(Oc3ccc(NC(=O)NC4CC4)c(Cl)c3)c2cc1C(N)=O` the activity change, negative = inhibition was 6.94% (inactive) and -7.61% (inactive). For `Nc1nc(Cl)nc2c1ncn2[C@H]1C[C@H](O)[C@@H](CO)O1`, the activity change, negative = inhibition was -37.2% (inactive). For `CCCS(=O)(=O)Nc1ccc(F)c(C(=O)c2c[nH]c3ncc(-c4ccc(Cl)cc4)cc23)c1F`, the activity change, negative = inhibition was -58.2% (inactive) and -67.7% (inactive). For `CC(C)N(C[C@H]1O[C@@H](n2cnc3c(N)ncnc32)[C@H](O)[C@@H]1O)C1CC(CCc2nc3ccc(C(C)(C)C)cc3[nH]2)C1` (some centres not stated), the activity change, negative = inhibition was 8.46% (inactive) and -64.1% (inactive). In the case of `CC(C)(O)[C@H]1CC[C@@](C)([C@H]2[C@@H](O)C[C@@]3(C)[C@@H]4C[C@H](O[C@@H]5O[C@H](CO)[C@@H](O)[C@H](O)[C@H]5O)[C@H]5C(C)(C)[C@@H](O[C@@H]6OC[C@@H](O)[C@H](O)[C@H]6O)CC[C@@]56C[C@@]46CC[C@]23C)O1`, the activity change, negative = inhibition is reported as 3% (inactive). With `COc1cc([C@@H]2c3cc4c(cc3[C@H](O)[C@H]3COC(=O)[C@H]23)OCO4)cc(OC)c1OC` the activity change, negative = inhibition was -64.9% (inactive). For `Oc1c(Br)cc(Br)c2cccnc12`, the activity change, negative = inhibition was -63.3% (inactive). For `COC(=O)c1cc(S(C)(=O)=O)ccc1OC`, the activity change, negative = inhibition was 9.8% (inactive). For `COc1cc2nccc(Oc3ccc(NC(=O)Nc4cc(C)on4)c(Cl)c3)c2cc1OC`, the activity change, negative = inhibition was -84.5% (active). In the case of `CC(C)C[C@H](NC(=O)[C@H](CCc1ccccc1)NC(=O)CN1CCOCC1)C(=O)N[C@@H](Cc1ccccc1)C(=O)N[C@@H](CC(C)C)C(=O)[C@@]1(C)CO1`, the activity change, negative = inhibition is reported as -76.7% (active). For `NC(N)=NC(=O)c1nc(Cl)c(N2CCCCCC2)nc1N`, the activity change, negative = inhibition was 3.26% (inactive). For `C[C@H](N)C(=O)N[C@@H](CCC(N)=O)C(=O)O` (H-Ala-Gln-OH), the activity change, negative = inhibition was 3.92% (inactive). In the case of `C=CC(=O)N1CCCCC1`, the activity change, negative = inhibition is reported as 4.09% (inactive). In the case of `Cc1cc(S(=O)(=O)O)c2c(C)ccc(C(C)C)cc1-2`, the activity change, negative = inhibition is reported as 0.707% (inactive). In the case of `O=C1[C@@H](Cc2ccc(O)cc2)N2C(=O)CCN(C(=O)NCc3ccccc3)[C@H]2CN1Cc1cccc2ccccc12`, the activity change, negative = inhibition is reported as 1.58% (inactive). With `CCC(CC)O[C@@H]1C=C(C(=O)O)C[C@H](N)[C@H]1NC(C)=O` the activity change, negative = inhibition was 3.98% (inactive).
